Efflux pump mplx = inhibitors of Candida efflux pumps in yeast, primary screen, S. cerevisiae, Nile Red, multiplex | AID 485275, 2010 | hit rate 0.44% among 330,000 | S. cerevisiae Candida pump triplex | inhibition, % at 10 µM;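 active = plate passing quality check with inhibition over a set limit, or well fluorescence over plate mean plus 4 SD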;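 note: Nile Red retained in pooled yeast measured as flow cytometry median fluorescence; 0% = buffer negative control and 100% = Enniatin B positive control; higher means more Nile Red kept so more efflux inhibition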
H9c2 protect = cardioprotection against H2O2-induced cell death, primary screen, uHTS, H9c2 cells, ATPLite luminescence. H9c2 cardiomyocytes, H2O2 injury protection, 2 h. protection from H2O2 cell death, % at 20 µM. hit rate 0.63% among 360,000;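 active = compounds giving at least 50% protection of heart cells from peroxide-induced death in the single-dose screen, raw or plate-pattern-corrected value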;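 note: 0% = DMSO wells with peroxide and 100% = DMSO wells without peroxide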
KCC2 mod = KCC2 cotransporter modulators, thallium flux, primary screen, cell-based, HEK293 KCC2, FluoZin-2 fluorescence, MLSMR; AID 1456, 2008; B-score of Tl+ flux slope (higher = more flux/activation; lower = inhibition) at 10 µM; Solute carrier family 12 member 5 (Homo sapiens), Q9H2X9; KCC2 cells, thallium flux FluoZin-2 fluorescence; hit rate 2.2% among 190,000;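 active = thallium flux slope and its plate-corrected score both differing from the plate sample mean at a set confidence after two filtering rounds, in either direction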;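 note: slope of fluorescence scaled to starting intensity during 10 to 20 s after thallium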
PHOSPHO1 block = PubChem AID 1565; inhibition, % at 13.3 µM; recombinant PHOSPHO1, absorbance phosphatase assay; hit rate 1.1% among 290,000; in the data active = inhibition above about 60%
Target sequence (Q8TCT1 whole entry, looked up): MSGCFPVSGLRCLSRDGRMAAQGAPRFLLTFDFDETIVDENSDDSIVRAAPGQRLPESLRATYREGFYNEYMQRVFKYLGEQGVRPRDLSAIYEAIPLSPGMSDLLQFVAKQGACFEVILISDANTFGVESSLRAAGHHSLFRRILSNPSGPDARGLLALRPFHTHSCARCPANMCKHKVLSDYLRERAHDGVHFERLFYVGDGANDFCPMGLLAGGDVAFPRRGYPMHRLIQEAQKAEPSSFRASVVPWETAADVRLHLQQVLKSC
Calb FLC = C. albicans growth inhibition with fluconazole, primary screen, CaCi-2 strain, Alamar Blue fluorescence; hit rate 0.57% among 300,000; growth inhibition, % (test concentration not listed); C. albicans CaCi-2 (fluconazole-resistant clinical isolate) + fluconazole, 48 h;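 active = growth inhibition above about 58% in most replicates, limit read from the data, passing the limit was not always enough; inconclusive = exactly half the replicates above a set limit; inactive = most replicates below a set limit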;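 note: all wells also contain fluconazole at 8 µg/ml as a sub-toxic cotreatment; 0% = median of DMSO wells and 100% = median of geldanamycin control wells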
KCC2 sec1 = KCC2 modulators in sodium-free buffer, confirmation, cell-based, HEK293 KCC2, thallium flux, secondary assay; normalised thallium flux (F/F0 slope) at 10 µM; shares compounds with KCC2 mod; hit rate 15% among 3,700; AID 1713, 2009; FluoZin2 fluorescence; stronger effect = higher value;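 active = thallium flux slope above the same plate's solvent-only control mean plus 3 SD; inconclusive = the two replicate wells disagree; inactive = no significant difference from solvent-only control wells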
KCC2 bumet counter = thallium flux persisting under bumetanide in KCC2 cells, confirmation, counter-screen for KCC2 modulator project, cell-based, HEK293 KCC2, FluoZin2, secondary assay 3. normalized thallium flux at 10 µM. AID 1714, 2009. shares compounds with KCC2 mod. hit rate 49% among 3,700. HEK293-KCC2 + bumetanide/ouabain; stronger effect = higher value;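 active = thallium entry rate above the same plate's blocked-transporter control wells by more than 3 SD; inconclusive = the two repeat wells disagree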;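 note: raw slope of fluorescence over initial fluorescence between 10 and 20 s after thallium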
KCC2 secondary2 = KCC2 modulators without ouabain present, confirmation, cell-based, HEK293 KCC2, thallium flux, FluoZin2, secondary assay 2 | shares compounds with KCC2 mod | thallium flux FluoZin2 fluorescence; actives lie on both sides; F/F0 rise rate, 10–20 s post-thallium | hit rate 23% among 3,700 | normalized thallium flux at 10 µM;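 active = thallium flux slope more than 3 SD above or below the plate's solvent-only control mean, mostly below; inconclusive = the two repeat wells disagreed; inactive = no significant shift from solvent-only controls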;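 note: raw slope with 0.1% DMSO as baseline and bumetanide as block control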
HEK293 Tl flux = thallium flux modulation in parental HEK cells, confirmation, counter-screen for KCC2 modulator project, cell-based, counterscreen 1. shares compounds with KCC2 mod. HEK293 parental cells, thallium flux FluoZin2, ouabain; baseline-ratio fluorescence slope, 10–20 s after thallium. thallium flux rate (normalised fluorescence) at 10 µM. hit rate 46% among 3,700;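 active = thallium flux rate significantly above the same plate's solvent-only control wells, beyond their mean plus 3 SD; inconclusive = the two replicate wells gave conflicting results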
KCC2 retest ouab = KCC2 inhibitors and activators, ouabain retest, confirmation, HEK-KCC2 cells; shares compounds with KCC2 mod; HEK293-KCC2, thallium flux FluoZin2 fluorescence; bidirectional: low = inhibitor, high = activator; raw Tl+ flux slope (below DMSO = inhibition, above = activation) at 10 µM; hit rate 48% among 3,700; AID 1717, 2009;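 active = thallium flux slope beyond 3 SD from same-plate DMSO control mean in most replicates, usually higher, sometimes lower; inconclusive = repeat tests gave conflicting results; inactive = no significant difference from controls in most replicates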;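 note: slope of initial-normalized fluorescence between seconds 10 and 20 after thallium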
HEK293 Tl flux2 = native HEK Tl+ uptake effects, second counter-screen – HEK cells, counterscreen 2, counter-screen for KCC2 modulator project, confirmation | shares compounds with KCC2 mod | HEK293 parental, thallium flux FluoZin-2 fluorescence slope | thallium flux slope at 10 µM | hit rate 33% among 3,700 | AID 1718, 2009;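 active = thallium flux slope above the same plate's solvent-control mean plus 3 SD in both duplicate wells; inconclusive = duplicate wells that disagreed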;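 note: run without ouabain in cells lacking the KCC2 cotransporter; slope of fluorescence scaled to its starting value between 10 and 20 s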
* marks the source's active call; other numbers are inactive results. Rows were chosen to be rich in hits. Some 3.3% of all compounds tested hit in one or more screens of this group.

NC(=S)N/N=C/c1cccc(/C=N/NC(N)=S)c1 was read as Efflux pump mplx 0, H9c2 protect 11, KCC2 mod -0.025, PHOSPHO1 block 45 and Calb FLC 29.
For CCc1cc(-c2n[nH]c(=S)n2CC)cs1 the results were Efflux pump mplx 0, H9c2 protect 3, KCC2 mod 0.18, PHOSPHO1 block 53 and Calb FLC -2.
Screening Cc1cc2oc(=O)cc(CN3CCOCC3)c2cc1C returned Efflux pump mplx 0, H9c2 protect 2, KCC2 mod 6.9*, PHOSPHO1 block -1, Calb FLC 8, KCC2 sec1 0.0062, KCC2 bumet counter 0.0053, KCC2 secondary2 0.026*, HEK293 Tl flux 0.0076, KCC2 retest ouab 0.018 and HEK293 Tl flux2 0.011.
`COc1ccc(C(O)c2nc(-c3cccc(F)c3)cs2)cc1` (centres undefined) gave H9c2 protect -7.
`CC(C)(C)C(=O)NN=C1CCC(c2ccccc2)CC1` (centres undefined) gave Efflux pump mplx 0, H9c2 protect 5, PHOSPHO1 block 33 and Calb FLC 14.
CC1CCC(NS(=O)(=O)c2ccc(N3CCCC3=O)cc2)CC1 (centres undefined) was read as Efflux pump mplx 0, H9c2 protect -12, PHOSPHO1 block 18 and Calb FLC 7.
Screening S=c1[nH]nc(-c2cccc(Cl)c2)n1Cc1ccccc1 returned Efflux pump mplx 0, H9c2 protect 2, KCC2 mod 4*, PHOSPHO1 block 69*, Calb FLC 18, KCC2 sec1 0.015*, KCC2 bumet counter 0.044*, KCC2 secondary2 0.037, HEK293 Tl flux inconclusive, KCC2 retest ouab 0.038* and HEK293 Tl flux2 inconclusive.
`Cc1sc2c(c1C)c(=O)nc1n2Cc2ccccc2-1` gave PHOSPHO1 block -16, Calb FLC 4, KCC2 sec1 0.0087, KCC2 bumet counter 0.0062, KCC2 secondary2 0.03, HEK293 Tl flux 0.008, KCC2 retest ouab 0.019 and HEK293 Tl flux2 0.011.
Oc1ccc(Cl)cc1C1=NNC(c2cccs2)C1 (centres undefined) was read as Efflux pump mplx 0, H9c2 protect 0, KCC2 mod 68*, PHOSPHO1 block 8, Calb FLC -14, KCC2 sec1 0.01, KCC2 bumet counter 0.098*, KCC2 secondary2 inconclusive, HEK293 Tl flux 0.061*, KCC2 retest ouab 0.077* and HEK293 Tl flux2 0.023*.

Screens deposited in PubChem by several laboratories.
